“And” between values parts separate entries of the source, which are not always exact repeats. Identical values can stand only once.

A short description of the experiment: survival rescue of mitochondrial mutant cells in low glucose, primary screen, MELAS cybrids, Rieske KO mouse fibroblasts, CellTiter-Glo (AID 1508586).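 Note: test concentration not given here; z relative to plate mean and SD of compound and empty wells.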 Conditions: Rieske KO mouse fibroblast survival, CellTiter-Glo 72 h.
`CC(CNC(=O)c1cccnc1)NC(=O)c1cccnc1` (centres undefined): the z-score is -0.298.

In the case of `CCOC(=O)C(CCc1ccccc1)NC1CSC(c2cccs2)CN(CC(=O)O)C1=O` (centres undefined), the z-score is -0.0675.

On to `CNc1nc(Nc2cnn(C3CCN(C4COC4)CC3F)c2Cl)ncc1C(F)(F)F` (centres undefined), for which the z-score is 0.843.

As to `C=C1CCC(O)CC1=CC=C1CCC[C@]2(C)C(C(C)C=CC(C)C(C)C)CC[C@@H]12` (some centres undefined), the z-score is -0.174.

In turn, `O=C(C=Cc1cccc(S(=O)(=O)Nc2ccccc2)c1)NO` returned a z-score of 1.18.

The molecule `CCN1C(=CC(C)=O)Sc2ccc(OC)cc21` displayed a z-score of 1.67.

Regarding `CC1C[C@@H]2[C@@H](C(O)C[C@@]3(C)[C@H]2CC[C@@]3(O)C(=O)CO)[C@@]2(C)C=CC(=O)C=C12` (some centres undefined), the z-score was -0.516.

Take `Cc1onc(-c2ccccc2Cl)c1C(=O)NC1C(=O)N2C(C(=O)O)C(C)(C)S[C@@H]12` (some centres undefined): the z-score was 0.485.

`CC(CCC(=O)O)C1CC[C@H]2[C@@H]3CC[C@@H]4CC(O)CC[C@]4(C)[C@H]3CC[C@]12C` (some centres undefined): the z-score is -0.272.

As for `CC(=O)O[C@@]1(C(C)=O)CC[C@H]2[C@@H]3CCC4=CC(=O)CCC4=C3C(c3ccc(N(C)C)cc3)C[C@@]21C` (some centres undefined), the z-score was -0.0703.

`CC1(C)S[C@@H]2C(NC(=O)Cc3ccccc3)C(=O)N2C1C(=O)O` (some centres undefined): the z-score was -0.226.

On to `O=C1c2ccc(Nc3ccc(F)cc3F)cc2CCc2ccc(OCC(O)CO)cc21` (centres undefined), for which the z-score is 0.56.

`COc1cc2ncnc(Sc3nnc(C)s3)c2cc1OC` yielded a z-score of 1.21.

For the molecule `CC(C)(F)CC(NC(c1ccc(-c2ccc(S(C)(=O)=O)cc2)cc1)C(F)(F)F)C(=O)NC1(C#N)CC1` (centres undefined), the z-score was -0.123.

With `CC(NC(=O)C(C#N)=Cc1cccc(Br)n1)c1ccccc1` (centres undefined), the z-score worked out at 0.371.

Consider `COc1cccc2c1C(=O)c1c(O)c3c(c(O)c1C2=O)C[C@@](O)(C(C)=O)CC3O[C@H]1CC(N)C(O)C(C)O1` (some centres undefined), for which the z-score is -0.443.

With `COc1cc(C=CC(=O)N2CCN(CC(=O)N3CCCC3)CC2)cc(OC)c1OC`, the z-score was -0.0197.

As for `CC(C)(O)CCC(O)[C@](C)(O)C1CC[C@@]2(O)C3=CC(=O)[C@@H]4CC(O)C(O)C[C@]4(C)[C@@H]3CC[C@]12C` (some centres undefined), the z-score came out at 0.685.

`O=C(O)c1cc(I)ccc1NC(=O)C(Cc1ccccc1)NCc1ccccc1` (centres undefined) showed a z-score of 1.09.

`COC(c1ccccc1)(c1ccccc1)C(Oc1nc(C)cc(C)n1)C(=O)O` (centres undefined): the z-score was 0.0441 and -0.167.

On to `CC1(C)O[C@H]2CC(=O)OC[C@]23[C@H]2CC[C@@]4(C)C(c5ccoc5)OC(=O)C5O[C@]54[C@@]2(C)C(=O)C[C@@H]13` (some centres undefined), for which the z-score is -0.503.

`C=CC[N+]1(C2C[C@H]3[C@@H]4CC[C@H]5CC(O)C(N6CCOCC6)C[C@]5(C)[C@@H]4CC[C@]3(C)C2OC(C)=O)CCCC1` (some centres undefined) returned a z-score of 0.424.

In turn, `CC1C(NC(=O)C(=NOC(C)(C)C(=O)O)c2csc(N)n2)C(=O)N1S(=O)(=O)O` (centres undefined) returned a z-score of 0.579.

For the molecule `Cc1c(O)cccc1C(=O)NC(CSc1ccccc1)C(O)CN1C[C@H]2CCCC[C@H]2CC1C(=O)NC(C)(C)C` (some centres undefined), the z-score is -0.0438.

For the molecule `CC1(C)C=C(CN2CC(=Cc3ccc(F)cc3)C(=O)C(=Cc3ccc(F)cc3)C2)C(C)(C)N1O`, the z-score is -2.15.

On to `CC1CNc2c(cccc2S(=O)(=O)N[C@@H](CCCN=C(N)N)C(=O)N2CCC(C)CC2C(=O)O)C1` (some centres undefined), for which the z-score was -0.0788.

In the case of `CN(C)C(=O)Nc1cccc(-c2ccc(N(C)C)cc2)c1`, the z-score is -1.04.

Take `CCC1C(=O)N(C)c2cnc(Nc3ccc(C(=O)NC4CCN(C)CC4)cc3OC)nc2N1C1CCCC1` (centres undefined): the z-score was -1.35.

With `CCC(C)C(=O)OC1CC(O)C=C2C=CC(C)C(CCC(O)CC(O)CC(=O)O)[C@H]21` (some centres undefined), the z-score was -0.0533.

On to `O=[N+]([O-])c1cn2c(n1)OCC(OCc1ccc(OC(F)(F)F)cc1)C2` (centres undefined), for which the z-score was 0.787.

For `CC1OC(O)C(O)C(O)C1O` (centres undefined), the z-score is -0.0922.

Regarding `CC1CC(=O)NN=C1c1ccc(NN=C(C#N)C#N)cc1` (centres undefined), the z-score was -0.733.

As to `O=c1ncccn1C1OC(CO)C(O)C1O` (centres undefined), the z-score was -1.06.

On to `Cc1nc(Nc2n[nH]c3c2CN(C(=O)NC(CN(C)C)c2ccccc2)C3(C)C)c2sccc2n1` (centres undefined), for which the z-score was -7.7.

With `C=C1C(=O)OC2C=C(C)CCC=C(C)CCC12` (centres undefined), the z-score is -0.0875.

Consider `CCOC(=O)c1ccc(N2NC(=O)C(=Cc3ccc([N+](=O)[O-])o3)C2=O)cc1`, for which the z-score was -2.84.

For `CC(C=CC1=C(C)CCCC1(C)C)=CC=CC(C)=CC(=O)O`, the z-score is 0.231 and 0.975.

Regarding `COc1ccc(CCc2nc3cc(-c4c(C)noc4C)ccc3n2CC(C)N2CCOCC2)cc1Cl` (centres undefined), the z-score is -1.46.

`O=C(CCCS)NC1CCN(C(=O)COc2ccc(Cl)cc2Cl)CC1` gave a z-score of 1.05.

For the origin of these results see PubChem BioAssay.
